Measured values reported in PMC4336329 (PLoS ONE, 2015).
Screen size: about 310,000 compounds; about 2,200 (0.71%) showed an effect of 50% or more. The effect is printed as a negative number. Many of the other results were omitted from the sample, so strong results are more common in it than they were.

These molecules were tested against human ether-à-go-go-related gene (hERG) potassium channel (human, UniProt Q12809) (assay: primary screen, population patch clamp on CHO cells stably expressing hERG; higher = less effect of the substance).
Chain of human ether-à-go-go-related gene (hERG) potassium channel (Q12809 whole entry, looked up): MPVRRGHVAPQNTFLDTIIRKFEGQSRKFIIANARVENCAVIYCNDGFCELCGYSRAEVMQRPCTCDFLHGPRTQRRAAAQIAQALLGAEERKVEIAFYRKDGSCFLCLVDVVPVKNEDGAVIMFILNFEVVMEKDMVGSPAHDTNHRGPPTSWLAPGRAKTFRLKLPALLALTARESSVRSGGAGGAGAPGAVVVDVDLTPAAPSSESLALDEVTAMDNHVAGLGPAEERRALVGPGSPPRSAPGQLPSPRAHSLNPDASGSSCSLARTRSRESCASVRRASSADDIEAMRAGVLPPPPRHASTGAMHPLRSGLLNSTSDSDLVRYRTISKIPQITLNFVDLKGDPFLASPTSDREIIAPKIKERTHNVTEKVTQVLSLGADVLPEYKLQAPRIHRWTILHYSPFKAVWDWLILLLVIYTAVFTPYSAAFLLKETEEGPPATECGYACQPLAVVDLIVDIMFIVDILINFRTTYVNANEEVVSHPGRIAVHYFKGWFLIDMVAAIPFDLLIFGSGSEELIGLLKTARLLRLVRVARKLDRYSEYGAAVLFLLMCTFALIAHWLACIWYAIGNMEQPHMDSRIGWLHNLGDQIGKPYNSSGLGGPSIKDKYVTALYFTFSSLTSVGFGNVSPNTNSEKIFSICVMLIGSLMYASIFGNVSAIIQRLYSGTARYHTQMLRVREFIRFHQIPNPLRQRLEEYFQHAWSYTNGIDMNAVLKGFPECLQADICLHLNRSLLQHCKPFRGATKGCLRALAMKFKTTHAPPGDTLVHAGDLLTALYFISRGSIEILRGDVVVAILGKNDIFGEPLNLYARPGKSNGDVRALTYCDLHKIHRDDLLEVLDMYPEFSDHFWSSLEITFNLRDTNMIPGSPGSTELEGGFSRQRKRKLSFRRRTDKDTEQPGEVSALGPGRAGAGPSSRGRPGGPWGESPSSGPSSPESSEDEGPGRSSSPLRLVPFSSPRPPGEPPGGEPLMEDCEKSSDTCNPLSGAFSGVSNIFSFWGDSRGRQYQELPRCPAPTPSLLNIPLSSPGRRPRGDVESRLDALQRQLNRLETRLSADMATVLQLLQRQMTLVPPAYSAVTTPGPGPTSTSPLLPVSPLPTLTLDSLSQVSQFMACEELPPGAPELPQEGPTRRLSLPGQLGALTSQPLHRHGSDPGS

SMILES	hERG current change (%, negative = inhibition) at 1uM
CC1CN(C)C(C)C/C1=N/Oc1ccccc1[N+](=O)[O-].Cl (stereo not shown)	2.66%
COc1ccc(OCC(O)CN2CCN(CC(O)COc3ccc(OC)cc3)CC2)cc1 (stereo not shown)	3.29%
COc1ccc(CNC(=O)NCc2ccc(OC)c(OC)c2)cc1OC	17.1%
OCC1(CCCc2ccccc2)CCN(C2CCSCC2)CC1	-65.4%
Cc1ccc2nc3c(cc(C(=O)NC4CCS(=O)(=O)C4)n3Cc3ccccc3)c(=O)n2c1 (stereo not shown)	21.4%
Cc1ccc(-n2nc(C(=O)O)cc2-c2ccc(Cl)cc2)cc1	8.61%
N=c1c(S(=O)(=O)c2ccc(Br)cc2)cc2c(=O)n3ccccc3nc2n1C1CCCC1	14.3%
CC(=O)Nc1ccc(S(=O)(=O)N2CCC(n3cnc4cc(F)ccc43)CC2)cc1	-26.4%
COc1ccc(Cl)cc1C(=O)Nc1ccccc1N1CCN(C(=O)C(C)C)CC1	-19.6%
O=C(CN1CCC(n2nnc3ccccc32)CC1)NCc1cccs1	-47.3%
COc1ccc(CCNC(=O)c2cnc3ccccn3c2=O)cc1	-1.13%
CCOC(=O)N1CCC(NC(=O)c2cc(-c3ccc(F)cc3)[nH]c2C)CC1	11.6%
COc1ccc(NC(=O)CS(=O)(=O)c2ccc(F)cc2)cc1	10.6%
N#Cc1ccc(OCC(O)CN2CCN(CC(O)COc3ccc(C#N)cc3)CC2)cc1 (stereo not shown)	-91.3%
O=C(c1ccco1)N1CCN(c2ccc(Cl)cc2)CC1	-5.03%
Cc1ccc(S(=O)(=O)N(CC(=O)NCc2cccnc2)C2CCCCC2)cc1	-30.3%
CCN(CC)C(=O)CSc1nc2c(sc(=S)n2CC)c(=O)n1-c1ccccc1	-13.3%
N=c1c(C(=O)NCC2CCCO2)cc2c(=O)n3ccccc3nc2n1Cc1ccc(Cl)cc1 (stereo not shown)	-81.9%
CN1C(CC(=O)c2ccccc2)CCCC1CC(O)c1ccccc1 (stereo not shown)	-55.2%
c1ccc2c(N3CCCCC3)nc(N3CCOCC3)nc2c1	-7.24%
O=C(CSc1nnc(CNC(=O)c2ccccc2F)o1)Nc1cccc(C(F)(F)F)c1	16%
CCCC(=O)OC(C(=O)Nc1cc(C(F)(F)F)ccc1Cl)c1ccccc1 (stereo not shown)	5.1%
COc1ccc(Cc2nc3c4c(ncn3n2)Oc2ccc3ccccc3c2C4c2ccc(OC)c(OC)c2)cc1 (stereo not shown)	5.71%

SMILES	hERG current change (%, negative = inhibition) at 1uM
COc1ccc(C(=O)C2CCCN(C/C=C/c3ccccc3OC)C2)c(OC)c1 (stereo not shown)	-78.6%
CCc1ccc(N2C(=O)CC(N3CCN(Cc4ccc5c(c4)OCO5)CC3)C2=O)cc1 (stereo not shown)	-1.13%
Cc1ccc(S(=O)(=O)N(C)C)cc1NC(=O)COC(=O)C1CCCC1	-0.454%
CC(C)c1ccc(/C=C(\NC(=O)c2ccccc2)C(=O)NCCN2CCOCC2)cc1	-21.9%
Cc1ccc(NC(=O)/C(=C\c2cccc([N+](=O)[O-])c2)NC(=O)c2cccs2)cc1	4.59%
CCC(C)(C)n1nnnc1C(c1ccncc1)N1CCC(C)CC1 (stereo not shown)	-0.168%
CCOC(=O)c1c(NC(=O)Cc2ccccc2)sc2c1CCN(C)C2.Cl	-19.2%
COc1ccc(CN2CCN(c3cccc(C)c3C)CC2)cc1OC	-61.1%
CCOC(=O)C1(CCCc2ccccc2)CCN(C(=O)COC)CC1	10.5%
Cc1ccc(CS(=O)(=O)Cc2ccc(C(=O)N3CCC4(CC3)OCCO4)o2)cc1	-1.4%
O=C(CN1CCC(n2nnc3cc(C(F)(F)F)ccc32)CC1)NCc1cccs1	-56.9%
CCOc1ccccc1CN1CCN(Cc2cccc3c2OCO3)CC1CCO (stereo not shown)	-2.66%
CCCNC(=O)c1cc(S(=O)(=O)N2CCCCC2)ccc1N1CCOCC1	-9.91%
CC(C)(O)C#Cc1ccc(C(=O)NCc2ccccc2)s1	-2.9%
CCOC(=O)C1(CCOc2ccccc2)CCN(Cc2ccc(OC)c(COC)c2)CC1	-77.3%
Clc1ccc2c(c1)C(c1ccccc1Cl)=NCc1nnc(N3CCN(CCSc4ccccc4)CC3)n1-2.O.O=C(O)/C=C/C(=O)O	-10.8%
c1ccc2c(N3CCCCC3)nc(N3CCCC3)nc2c1	-64.6%
COc1cc(-c2nc3n(n2)C(c2ccncc2)C2=C(CCCC2=O)N3)cc(OC)c1OC (stereo not shown)	26%
CN1CCN(CC#CC(C)(O)C2CC3C=CC2C3)CC1.Cl (stereo not shown)	10.8%
Cc1ccc2nc3c(cc(C(=O)NC4CCCC4)c(=N)n3C3CCCCC3)c(=O)n2c1	-86.2%
C[n+]1c2n(c3ccccc31)N=C(c1cc(C(C)(C)C)c(O)c(C(C)(C)C)c1)CS2.[Br-]	-63.5%
CC(Oc1ccc2ccc(=O)oc2c1)C(=O)NC1CCN(Cc2ccccc2)CC1 (stereo not shown)	-38.3%
COc1ccc(Nc2nc(N)nc(CN3CCc4ccccc4C3)n2)cc1	-23.3%

SMILES	hERG current change (%, negative = inhibition) at 1uM
CCOC(=O)C1(Cc2ccccc2)CCN(Cc2nccn2CC)CC1	8.81%
CC(=O)Nc1ccc2[nH]c3ccccc3c2c1	3.08%
COc1ccc(CN(C)C(=O)c2cc(S(=O)(=O)N3CCCCCC3)ccc2OC)cc1OC	4.44%
O=C(Nc1cccc(F)c1)NC1CC2CCCC(C1)N2C1CC1 (stereo not shown)	4.85%
O=S(=O)(NCc1cccnc1)c1ccc(Br)c2ccccc12	7.97%
COc1ccc(C(=O)N/C(=C\c2ccccc2)C(=O)NCCCn2ccnc2)cc1	-18.2%
COc1ccc(-c2csc(N(CCCN(C)C)C(=O)c3ccccc3C)n2)cc1.Cl	-2.13%
N#Cc1ccccc1OCc1cccc(S(=O)(=O)N2CCOCC2)c1	11.3%
COc1ccccc1N1CCN(C(=O)CSc2nc3ccccc3nc2N2CCCCC2)CC1	16.5%
COc1ccc(F)cc1C(=O)C1CCCN(C(=O)C2=C(C)OCCO2)C1 (stereo not shown)	14.5%
COC(=O)c1ccc(CSc2nncn2C)cc1	-4.1%
Clc1ccc(C[n+]2c(-c3ccccc3)cc(-c3ccccc3)cc2-c2ccccc2)cc1.[O-][Cl+3]([O-])([O-])[O-]	-25.5%
O=C(Nc1ccnn1C1CCN(C/C=C/c2ccccc2)CC1)C1CCCC1	-78.4%
O=C1NC(Cc2ccccc2)C(=O)N1CC(=O)N1CCCc2ccccc21 (stereo not shown)	5.14%
C/C(=N/NC(=O)c1ccc(Br)o1)c1ccc(C)o1	0.861%
CCC(=O)Nc1ccc2c(c1)nc(CCN1CCN(c3ccccn3)CC1)n2C	4.59%
Cc1ccc(C)c(N/C(N)=N/c2nc(C)cc(C)n2)c1	-8.3%
Cc1ccccc1Cn1c(C)nc2ccccc21	10.4%
O=C1CC2(CCN(C(=O)c3ccccc3[N+](=O)[O-])CC2)Oc2ccccc21	-19%
O=C(/C=C/c1ccc([N+](=O)[O-])cc1)NCCN1C(=O)S/C(=C\c2ccc(F)cc2)C1=O	2.19%
COc1cc(C(CCN2CCOCC2)c2c(OC)cc(OC)c3c(C)cc(=O)oc23)cc(OC)c1OC (stereo not shown)	-70.3%
COc1ccc(OCC(=O)Nc2c(C(=O)N3CCC(N4CCCCC4)CC3)oc3ccccc23)cc1	-82.8%
COCCNC(=O)C(c1cccs1)N(C(=O)Cn1nnc2ccccc21)c1ccccc1 (stereo not shown)	2.32%

SMILES	hERG current change (%, negative = inhibition) at 1uM
OC(CN1CCN(Cc2ccccc2)CC1)c1ccccc1 (stereo not shown)	0.933%
Cc1cccc(CN2CCN(CC(=O)NCCCN3CCCC3=O)C2=O)c1	11.8%
N/C(=N\OC(=O)CCC1CCCCC1)c1cccc([N+](=O)[O-])c1	3.64%
Cn1c(CCN2CCN(c3ccccn3)CC2)nc2cc(NC(=O)COc3ccc([N+](=O)[O-])cc3)ccc21	9.63%
CC(C)C[C@@H](COc1ccccc1)N1CCN(Cc2ccccc2)CCC1=O	-4.6%
CCOC(=O)c1csc(NC(C)=O)n1	7.33%
CN(C)CCCN(C(=O)COc1ccccc1)c1nc2c(F)cccc2s1.Cl	-55.8%
O=C(CN1CCN(S(=O)(=O)c2ccc(Br)cc2)CC1)N/N=C/c1ccncc1	-51.8%
COc1cc(CN2CCN(Cc3ccc([N+](=O)[O-])cc3)CC2)c([N+](=O)[O-])cc1OC.O=C(O)C(=O)O	-25.4%
CN(C)C(=S)NC(=O)C12CC3(C)CC(C)(CC(C)(C3)C1)C2	12.9%
COc1cc(CN2CCN(c3ccccc3C)CC2)cc([N+](=O)[O-])c1O	7.17%
O=C(N/N=C\c1cccnc1)c1cc(-c2ccc(Cl)s2)[nH]n1	8.22%
CCC(C)(C)c1ccc(OCCCC[n+]2ccccc2)c(C(C)(C)CC)c1.[Br-]	-28.5%
Cc1cccn2c(=O)c3cc(C(=O)NCC4CCCO4)c(=N)n(CCc4ccccc4)c3nc12 (stereo not shown)	-84.4%
COc1ccc(NC(=S)N2CCC(NC(=O)c3ccc(OC)cc3)CC2)cc1	11.3%
Cc1nc(OCc2c(C)noc2C)c2ccccc2n1	13.1%
CC1CC(C)(C)NC(=S)N1CCCC(=O)N1CCN(c2ccc(F)cc2)CC1 (stereo not shown)	-4.06%
CC1CN(c2nn3c(=O)c4ccccc4nc3c3ccccc23)CC(C)O1 (stereo not shown)	-0.465%
CC(C)CCn1c(SCCN2CCOCC2)nc2c1c(=O)[nH]c(=O)n2C	1.89%
COc1ccc(NC(=O)NCCCN2CCN(c3cc(C)ccc3C)CC2)cc1	-80.4%
CCOC(=O)C(C)Sc1nc2c(c(=O)[nH]c(=O)n2C)n1CCc1ccccc1 (stereo not shown)	-5.6%
COc1cc(CN2CCCC(C(=O)c3ccc(SC)cc3)C2)cc(Cl)c1O (stereo not shown)	-3.13%
